# Active and inactive are the calls of the source. Calls come from the whole dose curve; as a rule, active = well fitted inhibition curve with a large enough effect; inconclusive = small, poorly fitted or top-dose-only effect; inactive = flat fitted curve, though single readings scatter.
# Tested on: Nanoluciferase (engineered Oplophorus gracilirostris luciferase)
# Assay: Primary Nanoluciferase (NLuc) qHTS assay for identification of artifact compounds. (AID 1845222);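 note: NLuc secreted into diluted conditioned medium of S16 cells; 0% = DMSO and -100% = no enzyme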
# Conditions: NLuc-conditioned medium, Nano-Glo luminescence, 5 min; series mostly up to 54.1 µM; activity, negative = inhibition: at the top concentration
# Method in brief: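 NLuc from S16 cell medium (1:55) plus test compounds, 15 min, room temperature. Luminescence after Nano-Glo (1:100) addition, 5 min.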
row,SMILES,"activity, negative = inhibition"
1,O=C(Nc1nnc(-c2ccc3c(c2)OCCO3)o1)C1CCCCC1,-0.617% (inactive)
2,CC(C)n1c(=O)c(C(=O)NC2CC3CCC(C2)N3C[C@@H](O)CN(C)S(C)(=O)=O)cc2ccccc21 (some centres not stated),-3.85% (inactive)
3,NCC1CCN(c2nccc(-c3ccc4ccccc4c3)n2)CC1,2.91% (inactive)
4,CCOc1ccc(-n2c(C(C)N(Cc3cccnc3)C(=O)Cc3ccc(F)c(C(F)(F)F)c3)nc3ncccc3c2=O)cc1 (configuration not stated),3.6% (inactive)
5,CC(C)S(=O)(=O)c1ccc2nccc(Nc3ccc4scnc4c3)c2c1,1.92% (inactive)
6,CCC(C)CC(=O)OC1C(=O)C(CO)=CC(O)C1C(C)C (configuration not stated),-10.6% (inactive)
7,CC(C)=CCC[C@](C)(O[C@@H]1O[C@H](CO[C@@H]2OC[C@@H](O)[C@H](O)[C@H]2O)[C@@H](O)[C@H](O)[C@H]1O)[C@H]1CC[C@]2(C)[C@@H]1[C@H](O)C[C@@H]1[C@@]3(C)CC[C@H](O[C@@H]4O[C@H](CO)[C@@H](O)[C@H](O)[C@H]4O)C(C)(C)[C@@H]3CC[C@]12C,-2.96% [at 25.7 µM] (inactive)
8,COc1cc(-n2cnc3cc(-c4ccc(Cl)cc4)sc3c2=O)ccc1OCCN1CCCC1,0% (inactive)
9,CCc1ccc(-c2nc(CSCC(=O)NCCc3ccccc3)c(C)o2)cc1,-11.9% (inactive)
10,CC(C)NC(=O)COc1cccc(-c2nc(Nc3ccc4[nH]ncc4c3)c3ccccc3n2)c1,-25.3% (inactive)
11,CC(=O)O[C@@H]1[C@@H](OC(C)=O)[C@H](C)O[C@@H](O[C@H]2[C@@H]3C=CO[C@@H](O[C@@H]4O[C@H](CO)[C@@H](O)[C@H](O)[C@H]4O)[C@@H]3[C@@]3(CO)O[C@@H]23)[C@@H]1OC(=O)/C=C/c1ccccc1,0.993% [at 25.7 µM] (inactive)
12,CC[C@@H]1C[C@]1(NC(=O)[C@@H]1C[C@@H]2CN1C(=O)[C@H](C(C)(C)C)NC(=O)OCC(C)(C)CCCCc1cccc3c1CN(C3)C(=O)O2)C(=O)NS(=O)(=O)C1CC1,3.82% (inactive)
13,CC(C)=CCc1cc2c(cc1O)OC[C@H]1c3ccc(O)cc3O[C@@H]21,-9.14% (inactive)
14,COc1ccccc1C(=O)Nc1cccc(NC(=O)c2cccc(C)c2)c1,-4.18% (inactive)
15,COC1CC(=O)C23C(=O)NC(CC(C)C)C2C(C)C(C)=CC3/C=C(\C)CCCC1O (configuration not stated),-0.0103% [at 25.7 µM] (inactive)
16,CNc1nc(Nc2ccc(C(=O)N3CCOCC3)cc2OC)nc2[nH]cc(Cl)c12,-9% (inactive)
17,COc1cc(N2CCC(N3CCN(C)CC3)CC2)ccc1Nc1ncc(Cl)c(Nc2ccccc2P(C)(C)=O)n1,3.22% (inactive)
18,O=C([C@@H](Cc1cccc(C(F)(F)F)c1)NS(=O)(=O)c1cc(F)c2c(c1)CCNC2)N1CCCC1,-4.3% (inactive)
19,CC(C)c1ccc(-c2cc(=O)c3ccccc3o2)cc1,-13.5% (inactive)

row,SMILES,"activity, negative = inhibition"
1,O=C(Nc1nc2ccc([N+](=O)[O-])cc2s1)C1CCCCC1,-7.15% (inactive)
2,Cc1cc(C(C)Nc2ccccc2C(=O)O)c2nc(N3CCOCC3)cc(=O)n2c1 (configuration not stated),-19.7% (inactive)
3,C/C1=C\CCC2=CC(OC2=O)C(C)(C)/C=C/C1=O (configuration not stated),0% (inactive)
4,CC(O)(C(=O)C1CC1(CO)COC1OC(CO)C(O)C(O)C1O)C1C(O)CC2C3CC=C4CC(O)CC(O)C4(C)C3C(O)CC21C (configuration not stated),2.43% [at 25.7 µM] (inactive)
5,COc1cc2c(c(OC)c1CC=C(C)C)C[C@H](c1ccc(O)c(CC=C(C)C)c1O)CO2,-3.87% [at 25.7 µM] (inactive)
6,CCC(C)C(=O)OC1C(C)C2(O)C(C=C(CO)CC3(O)C(=O)C(C)=CC32)C2C(C)(C)C12OC(=O)C(C)C (configuration not stated),-3.54% [at 25.7 µM] (inactive)
7,COC1CCN(c2cccc(-c3cc(NC(C)=O)nc(-n4nc(C)cc4C)n3)n2)CC1,2.14% (inactive)
8,CCN1CCN(Cc2ccc(NC(=O)c3ccc(C)c(Oc4ncnc5[nH]c(C)cc45)c3)cc2C(F)(F)F)CC1,4.12% (inactive)
9,COc1ccc(OC)c(-c2ccc(NC(=O)c3ccncc3F)cc2)c1,3.71% (inactive)
10,Cc1cc(C(=O)Nc2cc(Nc3ccc4c(/C=C/c5ccccn5)n[nH]c4c3)ccc2F)n(C)n1,-0.91% (inactive)
11,Cc1ccc(O)cc1Nc1ccnc(Nc2cccc(C(N)=O)c2)n1,1.12% (inactive)
12,Cc1ccnn1-c1ccc(C(=O)N2CCN(S(=O)(=O)c3ccc(Cl)c(C(F)(F)F)c3)CC2)cc1,-5.41% (inactive)
13,C=C1/C(=C/C=C2\CCC[C@]3(C)[C@@H]([C@@H](C)OCCC(O)(CC)CC)CC[C@@H]23)C[C@@H](O)C[C@@H]1O,2.53% (inactive)
14,Cn1ncnc1[C@@H]1c2n[nH]c(=O)c3cc(F)cc(c23)N[C@H]1c1ccc(F)cc1,2.38% (inactive)
15,CN1CC2CN(c3ccc4oc5ccccc5c(=O)c4c3)CC2C1 (configuration not stated),-14.7% [at 25.7 µM] (inactive)
16,CC(C)(C)c1ccc(-c2nc3c(N4CCN(Cc5ccc6nccnc6c5)CC4)cccc3[nH]2)cc1,0.9% (inactive)
17,CC(C)S(=O)(=O)NC[C@@H]1CC(c2ccc(N3CCCC3)c(F)c2)=NO1,-2.75% (inactive)
18,COc1cc(F)c(C(C)C)cc1-c1ccc(C(F)(F)F)cc1CN1C(=O)OC(c2cc(C(F)(F)F)cc(C(F)(F)F)c2)C1C (configuration not stated),4.09% (inactive)
